Experimental data published in PubChem BioAssay AID588850 (Sanford-Burnham Center for Chemical Genomics, 2011).
About 3,100 (0.86%) of roughly 360,000 compounds were called active. This is one part of a sample in which actives are shown more often than they occur.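 The calls were made as follows: active = at least 50% inhibition at 5 µM, scaled per plate between neutral and stimulator controls; inactive = the rest.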

Experiment: inhibitors of PAF-induced NF-kB signaling, primary screen, cell-based, GFP fluorescence, uHTS (AID 588850);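 also: PAF is a Pseudomonas aeruginosa culture filtrate used as stimulus; plate controls were PAF-stimulated DMSO wells for no effect and unstimulated DMSO wells for full effect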
Settings: KKLEB NF-kB-GFP reporter, GFP fluorescence overnight, at 5 µM, active compounds read high

Which inhibition does the source give for `Cc1nc(N2CCC(C)CC2)c2c(C)c(C(=O)Nc3cc(F)ccc3C)sc2n1` here?
Its inhibition is 27.1% (inactive).

Which inhibition does the source give for `C#CCN(C[C@@H]1[C@@H](OC(=O)NC2CC2)[C@@H](OC(=O)NC2CC2)Cn2c(=O)ccc(=O)n21)S(=O)(=O)c1ccc(C)cc1` here?
Its inhibition is 53.2% (active).

For `CCOc1ccc(C(=O)NC(=S)Nc2ccc(NC(=O)C(C)C)cc2)cc1[N+](=O)[O-]`, which inhibition is on record?
The inhibition was 0.2% (inactive).

For `O=C(CCc1ccccc1Cl)Nc1ccc(S(=O)(=O)Nc2nccs2)cc1`, which inhibition is on record?
The inhibition was 8.7% (inactive).

With `CC(=O)Nc1ccc(NC(=O)CSCc2cnn(-c3ccccc3)c2-n2cccc2)cc1` as the compound, how does the inhibition read?
The inhibition was 11.8% (inactive).

With `CC(C#N)(NC(=O)CN1CCN(S(=O)(=O)c2cc(C(F)(F)F)ccc2Cl)CC1)C1CC1` (stereo not given) as the compound, how does the inhibition read?
The inhibition was 17.9% (inactive).

Which inhibition does the source give for `COc1cc(OC)cc(C(=O)N[C@H](C(=O)OCC(=O)NC(C)c2ccccc2)C(C)C)c1` (stereo not given in full) here?
The inhibition was 21.2% (inactive).

For `O=C(O)C1CCCN1C1=NS(=O)(=O)c2ccccc21` (stereo not given), which inhibition is on record?
Its inhibition is 9.4% (inactive).

Which inhibition does the source give for `Cc1cc(C(=O)CCC(=O)NNC(=O)c2ccccc2O)c(C)s1` here?
Its inhibition is -22% (inactive).

For `O=[N+]([O-])c1cc(Br)c(O)c(/C=N/Nc2nc3ccccc3s2)c1`, which inhibition is on record?
The inhibition was 63.5% (active).

For `COc1ccc(N(C)C(=O)CCS(=O)(=O)c2cccc3nsnc23)cc1`, which inhibition is on record?
Its inhibition is -4% (inactive).

Which inhibition does the source give for `Cc1cc(=O)c2ccc(NC(=O)c3ccccc3)cc2[nH]1` here?
Its inhibition is 3.1% (inactive).

Which inhibition does the source give for `CN(CC(=O)NCC(c1ccccc1)N1CCCC1)S(=O)(=O)c1ccc(Cl)cc1` (stereo not given) here?
Its inhibition is -5.7% (inactive).

With `CC(C)Cn1cnc2c1c(=O)n(CC(O)c1ccccc1)c(=O)n2CC(C)C` (stereo not given) as the compound, how does the inhibition read?
The inhibition was 9% (inactive).

For `O=C(O)c1ccc2c(=O)n3c(nc2c1)/C(=C/c1ccc(Cl)c([N+](=O)[O-])c1)CC3`, which inhibition is on record?
The inhibition was -4% (inactive).

For `CCOC(=O)c1c(NC(=O)CSc2nccc(=O)[nH]2)sc(C)c1C`, which inhibition is on record?
The inhibition was -8.3% (inactive).

For `CC(C(=O)Nc1ccccc1-c1ccccc1)N1CCOCC1` (stereo not given), which inhibition is on record?
Its inhibition is 14.5% (inactive).

Which inhibition does the source give for `CC(C)OC(=O)c1ccc(NCc2cc(O)ccc2O)cc1Cl` here?
The inhibition was 86.3% (active).

For `O=C(NC(Nc1nc2ccc([N+](=O)[O-])cc2s1)(C(F)(F)F)C(F)(F)F)c1ccccc1`, which inhibition is on record?
The inhibition was 74.8% (active).

For `CCNc1nc(N)nc(Oc2ccc(OCC)nn2)n1`, which inhibition is on record?
Its inhibition is -19.3% (inactive).

With `CC(C)c1nc(SCC(=O)NC(=O)NC(C)(C)C)n[nH]1` as the compound, how does the inhibition read?
The inhibition was -0.6% (inactive).

With `CCCc1nc2c(c(=O)c3ccccc3n2C)c(=O)n1C1CCCCCC1` as the compound, how does the inhibition read?
Its inhibition is 55.9% (active).

For `CC(C)(C)OC(=O)NCCCCCC(=O)N/N=C/c1coc2ccccc2c1=O`, which inhibition is on record?
Its inhibition is 4.1% (inactive).

Which inhibition does the source give for `COc1ccccc1OCc1ccc(C(=O)N2CCN(C)CC2)o1` here?
The inhibition was 6.4% (inactive).

Which inhibition does the source give for `CC(NS(=O)(=O)c1ccccc1)c1n[nH]c(=S)n1-c1ccccc1` (stereo not given) here?
The inhibition was -11.4% (inactive).

For `CSCC[C@H](NC(=O)NC1CCCC1)C(=O)O`, which inhibition is on record?
Its inhibition is -10.3% (inactive).

With `CCOC(=O)C1=CC[C@@H](c2ccccc2)N(S(=O)(=O)c2ccc(C)cc2)[C@H]1c1ccc(CC)cc1` as the compound, how does the inhibition read?
Its inhibition is 11.8% (inactive).

Which inhibition does the source give for `COc1ccc(N(CC(=O)N/N=C/c2cccc3c2OCCO3)S(=O)(=O)c2ccc(NC(C)=O)cc2)cc1` here?
The inhibition was -5.5% (inactive).

With `Cc1cccc(-n2ncc(Cl)c(Cl)c2=O)c1` as the compound, how does the inhibition read?
Its inhibition is 85.5% (active).

For `CC(=O)c1ccc(NC(=O)C(C)N(C)CC(=O)Nc2ccccc2Cl)cc1` (stereo not given), which inhibition is on record?
Its inhibition is 2.6% (inactive).

Which inhibition does the source give for `COC(=O)C1=C(C)NC(=O)/C1=C/c1ccc(CNS(=O)(=O)c2ccc(C)cc2)o1` here?
The inhibition was -6.4% (inactive).

For `COc1ccc(NC(=O)c2sc(N3CCOCC3)nc2-c2ccccc2)c(OC)c1`, which inhibition is on record?
Its inhibition is 9.3% (inactive).

Which inhibition does the source give for `O=c1[nH]c(=S)[nH]c(O)c1/C=C1\C=Nc2ccccc21` here?
The inhibition was 69.3% (active).

Which inhibition does the source give for `Cc1cc(OC(=O)c2ccccc2Cl)ccc1N1C(=O)CCC1=O` here?
The inhibition was -7.9% (inactive).

Which inhibition does the source give for `CC1Cn2c(nnc2-c2cccs2)S1` (stereo not given) here?
Its inhibition is 9.9% (inactive).

Which inhibition does the source give for `O=C(COC(=O)c1cccnc1Cl)Nc1ccc(S(=O)(=O)N2CCOCC2)cc1` here?
Its inhibition is 5.3% (inactive).

For `CC(NC(=O)c1cc2cc(Cl)ccc2oc1=N)c1ccccc1` (stereo not given), which inhibition is on record?
Its inhibition is 23.8% (inactive).

For `O=C(OC12CC3CC(CC(C3)C1)C2)c1ccc(NCc2cc(O)ccc2O)cc1`, which inhibition is on record?
The inhibition was 60.3% (active).

For `CCN1CCN(C(=O)N(Cc2ccc(Cl)cc2)S(=O)(=O)c2ccc(C)cc2)CC1`, which inhibition is on record?
The inhibition was 3.2% (inactive).

For `Cc1cccc(C)c1NC(=O)C(Cl)C(=O)c1ccccc1` (stereo not given), which inhibition is on record?
The inhibition was -23.4% (inactive).

Which inhibition does the source give for `Cc1ccc(C2=CSC3=NS(=O)(=O)CCN23)cc1C` here?
The inhibition was 6.1% (inactive).

Which inhibition does the source give for `O=C(Nc1ccn(Cc2ccccc2)n1)c1n[nH]c([N+](=O)[O-])c1Cl` here?
Its inhibition is -15.6% (inactive).

Which inhibition does the source give for `CN(C)CCN1CCN(c2cc(-c3cccc(Cl)c3)nc3ccnn23)CC1` here?
Its inhibition is 7.8% (inactive).

Which inhibition does the source give for `CC1CN(c2cc(=O)n(-c3cccc(Br)c3)c(=O)[nH]2)CC(C)O1` (stereo not given) here?
Its inhibition is -24.9% (inactive).

For `Cc1cc(C)c(S(=O)(=O)c2cc(F)ccc2C)c(=O)[nH]1`, which inhibition is on record?
Its inhibition is -12.1% (inactive).
